Mito fusion act – qHTS Assay for Small Molecule Inhibitors of Mitochondrial Division or Activators of Mitochondrial Fusion; S. cerevisiae fusion-defective mutant growth rescue, CellTiterGlo 48 h; Potency, µM (series often up to 46.1 µM), actives largely listed as activators; 320,000 tested, 0.23% active; AID 485298, 2010; further: nearly all actives have a fitted effect of over 45% in size
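Read-out: ATP-based luminescence (CellTiterGlo, 10 min ambient) reporting growth of fusion-defective ts yeast after 48 hours at 37C on glycerol/ethanol YPEG medium in the presence of compound.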
GRP78 ERSR act – qHTS for Inducers of the Endoplasmic Reticulum Stress Response (ERSR) in Human Glioma: qHTS; AID 602332, 2012; U87-MG GRP78 promoter luciferase reporter, 16 h; Potency, µM, most hits filed as activators; 420,000 tested, 0.02% active; further: series mostly up to about 76 µM; nearly all actives have a fitted effect of over 35% in size
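Stably transfected U87-MG human glioma cells carrying a GRP78-based luminescent sensor were seeded at 1000 cells/well, pin-dosed with compounds and incubated 16 h. Luciferase reagent was then added, and end-point luminescence was read after 10 min at room temperature.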
AT treatment – qHTS Assay for Identifying a Potential Treatment of Ataxia-Telangiectasia; F2112 A-T fibroblasts, KAP-1 phosphorylation AlphaLISA; neocarzinostatin DNA damage 30 min before lysis; Potency, µM (series often up to 57.5 µM), hits mostly activators; 320,000 tested, 0.19% active; AID 485349, 2010; further: nearly all actives have a fitted effect of over 45% in size
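ATM-like activity read as KAP-1 phosphorylation via AlphaLISA donor/acceptor antibody pairs after lysis and 6 hr at 25C. Cells were ATM-null patient fibroblasts (F2112, hTERT), dosed 60 min, then exposed to the DSB inducer NCS for 30 min.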
aSyn rescue – qHTS of alpha-syn Inhibitors | 370,000 tested, 0.14% active | Yeast expressing alpha-synuclein, growth rescue, BacTiter-Glo, 24 h | Potency, µM (doses to about 46.1 µM), actives largely listed as activators | AID 652106, 2013; further: nearly all actives have a fitted effect of over 65% in size
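Readout is rescue of growth in alpha-synuclein-expressing yeast, so inhibitors of toxicity appear as activators. Growth after 24 hr at 30 deg C in galactose medium is quantified by luminescence.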
TDP-43 yeast inh – qHTS of TDP-43 Inhibitors; TDP-43 expressing yeast growth rescue, BacTiter-Glo, 24 h; Potency, µM (titrated, usually from 46.1 µM), hits mostly activators; 410,000 tested, 1.8% active; further: nearly all actives have a fitted effect of over 50% in size
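Galactose-induced TDP-43 yeast, OD600=0.02, compound pinned; 24 hr, 30 deg C; BacTiter-Glo luminescence for growth. Inhibitors of TDP-43 toxicity read as activators.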
Abeta rescue – qHTS for compounds that reverse cellular toxicity of Amyloid beta (A-beta) peptide in yeast: Primary Screen | Potency, µM (top dose mostly 46.1 µM), actives largely listed as activators | yeast expressing A-beta42, growth rescue, OD600, 48 h; response scale: 0% DMSO, 100% iron-clioquinol control | 410,000 tested, 0.063% active; further: nearly all actives have a fitted effect of over 55% in size
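Growth rescue measured by 600 nm absorbance after 48 h yeast culture at 30 C with compound. Values normalized between DMSO and an equimolar ferric chloride plus clioquinol control.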
Each line names hits and unclear results; the compound was inactive in the other large screens. Shown are actives, neighbours in structure and some others; about 2.1% of the full set was active somewhere. The call rests on the fitted dose curve; in most records, active means well fitted curve in the direction sought with a large enough effect; inconclusive means small, poorly fitted or top-dose-only effect, or another doubt; inactive means no such curve, though single readings can be large; an effect the other way counts as inactive or inconclusive.

CCOC(=O)N/N=C1/C[C@@H](O)[C@@H](O)[C@@H]2[C@@H]3C(=O)N(C4CCCCC4)C(=O)[C@H]3CC[C@@H]12	none (no result: Mito fusion act, AT treatment, aSyn rescue, TDP-43 yeast inh, Abeta rescue)
O=C(c1ccco1)N1CCN(C(=O)c2ccc(-c3ccc(Cl)cc3)o2)CC1	TDP-43 yeast inh 22µM
Cc1ccccc1C(=O)NNC(=S)NC(=O)c1ccc(Cl)cc1Cl	aSyn rescue 1.6µM, TDP-43 yeast inh 10µM, Abeta rescue inconclusive
COc1cccc(CNC(=S)Nc2cccc(Cl)c2C)c1	TDP-43 yeast inh 18µM, Abeta rescue inconclusive
CCCN(CCC)c1nn2c(=O)c(C(=O)NCc3cc(Br)ccc3OC)cnc2s1	none (no result: Mito fusion act, AT treatment, aSyn rescue)
Cc1ccc(Nc2ncnc3ccccc23)cc1	none
O=C(Nc1cccc(Cl)c1)c1csc(-c2ccccc2)n1	Mito fusion act inconclusive, AT treatment 31.6µM
Cc1ccc(Nc2ncnc(Cl)c2N)cc1	TDP-43 yeast inh 35µM (no result: Mito fusion act, AT treatment)
Cc1cc(SCC(=O)NC2CC2)nc2ccccc12	TDP-43 yeast inh inconclusive (no result: Mito fusion act)
Cc1cc(Cl)c2oc(C(=O)N3CCN(C(=O)c4ccco4)CC3)c(C)c2c1	Mito fusion act inconclusive, TDP-43 yeast inh 22µM
COc1ccccc1C(=O)NNC(=S)NC(=O)c1cc(OC)c(OC)c(OC)c1	aSyn rescue inconclusive, TDP-43 yeast inh 10µM, Abeta rescue 6.3µM
Cc1ccc(NC(=O)COc2ccc(Cl)cc2Cl)cc1S(=O)(=O)N1CCOCC1	TDP-43 yeast inh 14µM
O=C(NCc1csc(-c2ccccc2)n1)c1cc(F)cc2c1OCOC2	TDP-43 yeast inh 12.6µM
CC1CCN(C2=C(NS(=O)(=O)c3ccc(Cl)cc3)C(=O)c3ccccc3C2=O)CC1	Mito fusion act 16µM, Abeta rescue inconclusive
OC1(C(F)(F)F)CC(c2ccc3ccccc3c2)=NO1 (configuration not stated)	TDP-43 yeast inh 3.2µM
Cc1nc(N2CCC(C)CC2)c2c(C)c(C(=O)Nc3ccc4c(c3)OCCO4)sc2n1	TDP-43 yeast inh 7.1µM
COc1cc2c(C(=O)O)c(C)n(-c3ccccc3)c2c2ccccc12	AT treatment inconclusive
C(=C/c1nccc2c1[nH]c1ccccc12)/c1ccc2c(c1)OCO2	TDP-43 yeast inh 10µM
COc1cc(C(O)P(=O)(OC2CCCCC2)c2ccc(N(C)C)cc2)cc(OC)c1OC (configuration not stated)	none
CCCN(CC(=O)Nc1ccccc1OC)C(=O)CC1CCCC1	none
C/C(=N\NC(=O)c1ccc(Cl)c(Cl)c1)c1ccccn1	aSyn rescue 4µM, TDP-43 yeast inh 7.1µM
COc1cc2c(cc1OC)C(COc1ccc(F)cc1)N(C(=O)c1cccc(F)c1)CC2 (configuration not stated)	TDP-43 yeast inh 35µM (no result: Mito fusion act, AT treatment)
Cc1cccn2c(=O)c(C=O)c(Cl)nc12	TDP-43 yeast inh 10µM
CCC(=O)N[C@@H]1c2ccccc2C2(CCN(Cc3ccccn3)CC2)[C@H]1OC	none (no result: Mito fusion act, AT treatment, aSyn rescue, TDP-43 yeast inh, Abeta rescue)
N#C[C@H]1C[C@H]2C[C@@H]2N1C(=O)[C@@H](N)C12CC3CC(CC(O)(C3)C1)C2	none (no result: Mito fusion act, AT treatment, aSyn rescue, TDP-43 yeast inh, Abeta rescue)
CCn1c(C)c(C(=O)O)c2cc(OC)c3ccccc3c21	AT treatment 10µM
CC(C)N1CCc2nc(SCC(=O)Nc3cccc(F)c3)[nH]c(=O)c2C1	none (no result: Mito fusion act, AT treatment, aSyn rescue)
CC(C)CCn1c(CN2CCN(c3cccc(Cl)c3)CC2)nc2c1c(=O)n(C)c(=O)n2C	TDP-43 yeast inh 16µM
Cc1nnc(SCc2ccc(Cl)c(Cl)c2)s1	TDP-43 yeast inh 13µM
O=C(Cc1csc(-c2ccccc2)n1)NCc1ccc(F)cc1	TDP-43 yeast inh inconclusive
CCCCCn1c(CCCNC(=O)c2cccc(C)c2)nc2ccccc21	TDP-43 yeast inh 35.5µM (no result: Mito fusion act, AT treatment, aSyn rescue)
COc1cccc(-c2coc3c(C)c4oc(=O)c(CCC(=O)O)c(C)c4cc23)c1	GRP78 ERSR act inconclusive
COC(=O)c1ccccc1C(=O)N1CCOc2ccc(CN3CCN(c4ccccn4)CC3)cc2C1	none (no result: Mito fusion act, AT treatment, aSyn rescue, TDP-43 yeast inh, Abeta rescue)
COc1cc(=O)n2c(c1C(=O)N(C)Cc1cscn1)CCN(Cc1ccc3c(c1)OCCO3)CC2	none (no result: Mito fusion act, AT treatment, aSyn rescue, TDP-43 yeast inh, Abeta rescue)
CSc1ccccc1NC(=O)CCn1c(=O)sc2ccccc21	TDP-43 yeast inh 16µM
COc1ccccc1NC(=O)Nc1nn(C)c2cccc(N(C)C)c12	TDP-43 yeast inh 20µM
CC(C)c1ccc(C(O)P(=O)(OC2CCCCC2)OC2CCCCC2)cc1 (configuration not stated)	Mito fusion act 13µM
COCCn1c(CN2CCN(c3cccc(Cl)c3)CC2)nc2c1c(=O)n(C)c(=O)n2C	none
CCOC(=O)c1c(-c2ccc(-c3ccccc3)cc2)csc1NC(=O)CCN1CCOCC1	Mito fusion act 10µM, TDP-43 yeast inh 14.1µM
O=C(NCCc1csc(-c2cccnc2)n1)c1c(F)cccc1F	AT treatment 39.8µM
Cc1ncc2c(c1CNC(=O)c1ccc3c(c1)OCO3)CCN(C(=O)c1cc3ccccc3o1)C2	none (no result: Mito fusion act, AT treatment, aSyn rescue, TDP-43 yeast inh, Abeta rescue)
COc1ccc(C(=O)N/N=C(\C)c2ccccn2)cc1OC	none
O=C(COc1ccccc1Cl)NC(=S)Nc1ccccc1N1CCCC1	TDP-43 yeast inh 16µM, Abeta rescue inconclusive
O=C1C(Cl)=C(NCC2CCCO2)C(=O)N1c1cccc(Cl)c1Cl (configuration not stated)	TDP-43 yeast inh inconclusive
CCn1c(-c2ccccc2F)nc2cc(NC(C)=O)cc(C(=O)N(C)Cc3c(C)nc4ccccn34)c21	none (no result: Mito fusion act, AT treatment, aSyn rescue, TDP-43 yeast inh, Abeta rescue)
COc1ccc(S(=O)(=O)Nc2cccc3cccnc23)cc1	aSyn rescue inconclusive (no result: Mito fusion act, AT treatment, TDP-43 yeast inh, Abeta rescue)
COc1ccc(-c2noc(CCC(=O)O)n2)cc1	AT treatment inconclusive
Cc1ccc(Sc2c([N+](=O)[O-])ncn2C)cc1	TDP-43 yeast inh 10µM
Cc1c(C(=O)Nc2ccc3c(c2)OCCO3)sc2ncnc(N3CCCCC3C)c12 (configuration not stated)	Mito fusion act 11µM, TDP-43 yeast inh 16µM
CN(CC(=O)Nc1cccc(F)c1)C(=O)c1ccc(-c2ccc(Cl)cc2)o1	TDP-43 yeast inh 22µM
Cc1cccc(C(=O)NCC2Cc3cc(F)cc(-c4cnccn4)c3O2)n1 (configuration not stated)	none (no result: Mito fusion act, AT treatment, aSyn rescue, TDP-43 yeast inh, Abeta rescue)
COc1cccc(NC(=O)COC(=O)/C=C/c2c(C)nn(-c3ccccc3)c2C)c1	TDP-43 yeast inh 20µM
CCOC(=O)c1cnc(Nc2ccccc2)nc1C(F)(F)F	TDP-43 yeast inh 18µM
Cc1c(O)c2c(c(C(=O)/C=C/c3ccccc3)c1O)OC(C)(C)C=C2	none (no result: Mito fusion act, AT treatment, TDP-43 yeast inh, Abeta rescue)
O=C(NCCc1csc(-c2ccccc2)n1)c1c(F)cccc1F	TDP-43 yeast inh 20µM
C/C(=N/NS(=O)(=O)c1ccc(Cl)cc1)c1cccc(NC(=O)c2ccc(Cl)cc2Cl)c1	TDP-43 yeast inh 13µM
O=C(NN=C(c1ccccc1)c1ccccn1)c1ccccc1	none (no result: Mito fusion act)
COc1ccc(OC)c(CN2CCCC(c3nc(C)ncc3-c3ccc(F)cc3)C2)c1 (configuration not stated)	none (no result: Mito fusion act, AT treatment, aSyn rescue, TDP-43 yeast inh, Abeta rescue)

Bioassay records from PubChem BioAssay.
